Test results from PubChem BioAssay AID1566 (Sanford-Burnham Center for Chemical Genomics, 2009).
Screen size: about 290,000 compounds; about 1,800 (0.62%) were called active. This is one part of a sample in which actives are shown more often than they occur. Unmarked numbers belong to inactive results. Rule as the data show it: active = inhibition above about 50%; inactive = the rest.

test: NOD2 signaling inhibitors, cell-based, luminescence, uHTS, HEK293 (AID 1566); conditions: HEK293 NOD2/NF-kB luciferase reporter, at 4 µM, stronger effect = higher value

Going from `COc1ccccc1CNC(=O)C1CC(c2c(Cl)cccc2Cl)=NO1` (configuration not stated) to `O=C(Nc1ccc(Cl)cc1C(F)(F)F)c1ccccc1Cl`, the inhibition falls from 8.6% to 3.5%.

Going from `Cc1ccc(NC(=O)Nc2ccc(Cl)cc2)c(Br)c1` to `Fc1ccc(NC(=S)Nc2cc(Cl)ccc2Cl)cc1`, the inhibition rises from -38.7% to -16.8%.

Compared with `O=C(Nc1ccc(Cl)cc1)c1cc(Br)ccc1OCC(=O)N1CCOCC1`, `Cc1ccccc1C(=O)N1CCN(c2ccc(NC(=O)c3ccc4c(c3)OCO4)cc2)CC1` is lower in inhibition: 40% for the first, -42.4% for the second.

Compared with `COc1ccc(-c2csc(N3CCC(c4ccccc4)CC3)n2)cc1`, `COc1ccc(Nc2cc(Nc3ccccc3)ncn2)cc1` is lower in inhibition: 13.7% for the first, -87% for the second.

Compared with `Cc1occc1-c1nnc(SCC(=O)O)n1-c1ccccc1`, `NC(=O)CSc1nnc(-c2ccccc2Br)n1-c1cccc(C(F)(F)F)c1` is higher in inhibition: -13.8% for the first, 5.9% for the second.

Compared with `C[C@@H]1C(=O)O[C@H]2[C@H]1CC[C@@]1(C)C(=O)C=C[C@@](C)(O)[C@H]21`, `C=CCNS(=O)(=O)CC12CCC(CC1=O)C2(C)C` (configuration not stated) is higher in inhibition: 1.1% for the first, 5.2% for the second.

Compared with `COc1cc(/C=C/C(=O)O)ccc1OCc1ccccc1C#N`, `O=C(O)/C=C/c1ccc(OCc2cccc(F)c2)cc1` is lower in inhibition: 18% for the first, -4.9% for the second.

Compared with `COc1cccc(N(CC(=O)NC2CCCC2)C(=O)CCC(=O)Nc2cc(C)on2)c1`, `COCCCn1c(SCC(=O)Nc2ccc(NC(C)=O)cc2)nc2sc3c(c2c1=O)CCC3` is higher in inhibition: 2.5% for the first, 11.9% for the second.

Compared with `CC(C)=CCOc1ccc2c(C)c(CC(=O)N3C[C@H]4C[C@@H](C3)c3cccc(=O)n3C4)c(=O)oc2c1C`, `C=C(C)COc1ccc2c(C)c(CC(=O)N3C[C@H]4C[C@@H](C3)c3cccc(=O)n3C4)c(=O)oc2c1` is lower in inhibition: 15.8% for the first, 5% for the second.

Compared with `CCOc1ccccc1-n1c(SCC(=O)N2CCOCC2)nc2ccccc2c1=O`, `CCCc1nc2ccccc2c(=O)n1CCc1ccccc1` is lower in inhibition: 24.9% for the first, -5.9% for the second.

First: O=C(NCCNc1ccc(Cl)cc1[N+](=O)[O-])c1ccccc1F
Second: O=C(NCCCNc1ccnc2cc(Cl)ccc12)c1ccccc1F
The inhibition of the first is lower: -16.6% for the first, 28.3% for the second.

Going from `C=CCOC(=O)C1=C(C)NC(C)=C(C(=O)OCC=C)C1/C=C/c1ccccc1` to `CCC(CC)COC(=O)C1=C(C)NC(=O)NC1c1cc(OC)ccc1OC` (configuration not stated), the inhibition falls from -0.8% to -2%.

First: Cc1ccccc1C(=O)Oc1cc(N)n(S(=O)(=O)c2ccccc2)n1
Second: N#CC(c1nc2ccccc2nc1N1CCCC1)S(=O)(=O)c1ccccc1 (configuration not stated)
The inhibition of the first is higher: 5.8% for the first, -3.3% for the second.

First: Cc1ccccc1NS(=O)(=O)c1cc(OCC(N)=O)c(C)cc1Cl
Second: Cc1cc(C)c2nc(Cl)c(CN(Cc3ccco3)C(=O)Nc3ccccc3C)cc2c1
The inhibition of the first is higher: 0.2% for the first, -17.6% for the second.

Compared with `CC1Cc2ccccc2N1c1ncnc2c1nnn2Cc1ccccc1` (configuration not stated), `CC1Cc2ccccc2N1c1ncnc2nc[nH]c12` (configuration not stated) is lower in inhibition: 9.3% for the first, 1.3% for the second.

First: Fc1ccc2c(Cl)c(-c3nnc(-c4cccs4)o3)sc2c1
Second: CC(=O)Nc1ccc(NC(=O)CSc2nc3nc(-c4cccs4)cc(C(F)(F)F)c3c(=O)[nH]2)cc1
The inhibition of the first is lower: -112% for the first, 5.7% for the second.

First: N=C(N)SCc1cn(-c2ccccc2)nc1-c1ccc(Br)cc1
Second: COc1ccc(-c2ncccc2O)cc1
The inhibition of the first is higher: 8.8% for the first, -2.7% for the second.

Compared with `COc1ccc(S(=O)(=O)N2CCN(C3CCCC(C)C3)CC2)cc1` (configuration not stated), `COc1ccc(-n2cnnc2SCC(=O)c2ccc(S(=O)(=O)N3CCOCC3)cc2)cc1` is higher in inhibition: -12.3% for the first, 2.6% for the second.

Going from `O=C(Nc1cccc(Cl)c1)c1ccc2c(c1)OCCO2` to `Cc1ccc(NC(=O)c2ccc3c(c2)OCCO3)cc1S(=O)(=O)Nc1cccc(Cl)c1`, the inhibition rises from -169% to 10.3%.

First: COC(=O)[C@H](C)NC(=O)NC1CCCc2ccccc21 (some centres not stated)
Second: CC(C)CNC(=O)COC(=O)c1c2c(nc3ccccc13)CCC2
The inhibition of the first is lower: 3.2% for the first, 6.3% for the second.

Compared with `C/C(CC(=O)NCc1ccc(Cl)cc1)=N\NC(=O)c1ccccc1F`, `COc1ccc(C(=O)NCc2ccc(-c3nc4ccccc4s3)cc2)cc1OC` is lower in inhibition: 4.7% for the first, -45.5% for the second.

Going from `O=C(Nc1ccc2c(c1)OC1(CCCC1)O2)C1CC1` to `Nc1ccc2c(c1)OC1(CCCCC1)O2`, the inhibition rises from -19.4% to 13.4%.

Going from `CCN(CCCNC(=O)C1CCN(S(=O)(=O)N2CCC3(CC2)OCCO3)CC1)c1ccccc1` to `O=C(CCS(=O)(=O)c1ccccc1)NC12CC3CC(CC(C3)C1)C2`, the inhibition falls from 5.4% to -42.4%.

First: CNC(=O)COC(=O)c1c2c(nc3ccccc13)CCC2
Second: O=C(O)c1ccc(/C=C2\CCCc3c2nc2ccccc2c3C(=O)O)cc1
The inhibition of the first is lower: 4.8% for the first, 8.2% for the second.

First: CC(C)CC(NC(=O)OC(C)(C)C)C(=O)NC(C(=O)N1CCCC1C(N)=O)C(C)C (configuration not stated)
Second: COc1cc(C(=O)N[C@H](C(=O)NC(C)C23CC4CC(CC(C4)C2)C3)C(C)C)cc(OC)c1OC (some centres not stated)
The inhibition of the first is higher: 4.1% for the first, 4% for the second.

First: Cc1oc(-c2ccccc2Cl)nc1CN1CCCC1c1ccc(F)cc1 (configuration not stated)
Second: Cc1ccc(S(=O)(=O)C(C#N)c2nc3ccccc3nc2N2CCCCC2)cc1 (configuration not stated)
The inhibition of the first is lower: 0.4% for the first, 7.4% for the second.

First: Cc1ccccc1C(=O)N1CCN(C(c2ccccc2)c2ccccc2)CC1
Second: CCOc1ncccc1C(=O)N1CCN(C(c2ccccc2)c2ccccc2)CC1
The inhibition of the first is higher: 46.9% for the first, 43.5% for the second.

Compared with `COc1ccc(N(Cc2cc3cc(OC)ccc3[nH]c2=O)C(=O)c2cccnc2)cc1`, `COc1ccc(Nc2cc(Nc3ccc(OC)cc3)ncn2)cc1` is lower in inhibition: 29.5% for the first, -19.7% for the second.

Compared with `COc1cc(C(=O)NCc2ccc(-c3nc4ccccc4s3)cc2)cc(OC)c1OC`, `COc1ccc(NC(=O)CSc2nc3nc(-c4cccs4)cc(C(F)(F)F)c3c(=O)[nH]2)c(OC)c1` is higher in inhibition: -72.3% for the first, 22.2% for the second.

Going from `COc1cc(OC)c(OC)cc1CN1CCN(Cc2ccc(C(F)(F)F)cc2)CC1` to `COc1cccc(-c2cc(C(F)(F)F)n3ncc(C(=O)N4CCc5ccccc5C4)c3n2)c1`, the inhibition rises from 5.4% to 17.4%.

Compared with `Cc1ccc(NC(=O)N(Cc2ccco2)Cc2cc3cc(C)cc(C)c3nc2Cl)cc1`, `O=C(Nc1ccc(N2CCN(C(=O)c3ccccc3)CC2)cc1)c1ccc2c(c1)OCCO2` is higher in inhibition: -17.3% for the first, 38.7% for the second.

First: CC1(C)C2CCC1(CS(=O)(=O)NC1CCCC1)C(=O)C2 (configuration not stated)
Second: CC(c1cccnc1)N(C(=O)Nc1ccccc1)C1CCCCC1 (configuration not stated)
The inhibition of the first is higher: 17.9% for the first, -11.5% for the second.

First: CCN(CC)c1nc2c(c(=O)[nH]c(=O)n2C)n1Cc1ccccc1Cl
Second: O=C(CCCn1c(=S)[nH]c2cc3c(cc2c1=O)OCO3)N1CCN(c2ccccc2)CC1
The inhibition of the first is lower: 5.7% for the first, 12.2% for the second.

Compared with `O=C(O)c1c2c(nc3ccccc13)/C(=C/c1ccc(O)cc1)CCC2`, `Cc1cccnc1CCNC(=O)c1ccc(OC2CCN(Cc3ccccn3)CC2)cc1` is lower in inhibition: 11.1% for the first, 2.1% for the second.

First: O=C(NCCc1ccccn1)c1ccc(OC2CCN(Cc3ccccn3)CC2)cc1
Second: O=C(CCc1nnc(CCCCc2ccccc2)o1)NCCc1cccnc1
The inhibition of the first is lower: 6.5% for the first, 24.2% for the second.

Compared with `Cc1ccc2oc(/N=C(\N)NC(=O)C3CC3)nc2c1`, `CC(=O)N/C(N)=N/c1nc2cc(C)ccc2o1` is lower in inhibition: 5.6% for the first, -93.3% for the second.

Going from `O=C(CSc1nn(-c2ccc(F)cc2)c(=S)s1)N1CCN(C(=O)c2ccco2)CC1` to `O=C(CCCn1c(=S)[nH]c2cc3c(cc2c1=O)OCO3)N1CCN(c2ccc(F)cc2)CC1`, the inhibition rises from 4.8% to 27.2%.

Compared with `Cc1no[n+]([O-])c1COc1ccc(/C=N/n2nnnc2N)cc1`, `COc1cccc(/C=N/NC(=O)c2nnn(-c3nonc3N)c2C(C)C)c1` is higher in inhibition: -31% for the first, 26.6% for the second.

Going from `O=C(CCCCCn1c(=S)[nH]c2ccc(N3CCOCC3)cc2c1=O)NCc1ccccc1` to `Cc1cccc(N2CCN(C(=O)CCCn3c(=S)[nH]c4cc5c(cc4c3=O)OCO5)CC2)c1C`, the inhibition rises from 29.5% to 38.2%.

With `Cc1[nH]nc(N)c1-c1ccc(Cl)cc1` the inhibition was 14.7%.

In the case of `N#Cc1ccccc1COc1ccc(/C=C/C(=O)O)cc1`, the inhibition is reported as 64.4% (active).
In the case of `C=C(C)COc1ccc2c(C)c(CC(=O)N3C[C@H]4C[C@@H](C3)c3cccc(=O)n3C4)c(=O)oc2c1C`, the inhibition is reported as 51.9% (active).
For `O=C(NCCNc1ccnc2cc(Cl)ccc12)c1ccccc1F`, the inhibition was 54.8% (active).
For `CC1Cc2ccccc2N1c1ncnc(N)c1[N+](=O)[O-]` (configuration not stated), the inhibition was 82.8% (active).
With `O=C(Nc1cccc(S(=O)(=O)Nc2ccc(Cl)cc2)c1)c1ccc2c(c1)OCCO2` the inhibition was 55.7% (active).
With `Nc1ccc2c(c1)OC1(CCCC1)O2` the inhibition was 69.9% (active).
With `CC(C)NC(=O)NC(=O)COC(=O)c1c2c(nc3ccccc13)CCC2` the inhibition was 51.1% (active).
For `COc1ccc(Nc2cc(Sc3ccc(OC)cc3)ncn2)cc1`, the inhibition was 55.2% (active).
In the case of `Cc1cccc2cc(CN(Cc3ccco3)C(=O)Nc3cccc(C#N)c3)c(Cl)nc12`, the inhibition is reported as 55.3% (active).
For `CC(C)(C)NS(=O)(=O)CC12CCC(CC1=O)C2(C)C` (configuration not stated), the inhibition was 50.9% (active).
With `O=C(O)c1c2c(nc3ccccc13)/C(=C/c1ccc(O)cc1)CC2` the inhibition was 72.4% (active).
For `O=C(NCCc1cccc(Cl)c1)c1ccc(OC2CCN(Cc3ccccn3)CC2)cc1`, the inhibition was 53.1% (active).
In the case of `N#CC(c1nc2ccccc2nc1N1CCCCC1)S(=O)(=O)c1ccc(Cl)cc1` (configuration not stated), the inhibition is reported as 55.3% (active).
